Screening results: PubChem BioAssay, several laboratories
Compounds with a hit are over-represented: about 2.3% of the library has one in this group of screens.
m-calpain inh: inhibitors of pig calpain II, primary screen, biochemical, fluorogenic peptide substrate, 1536-well. AID 1236, 2008. purified calpain II, 30 min. inhibition, % at 16 µM. 0.37% of 220,000 active;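 active = inhibition above about 50%, limit read from the data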
Cardio protect: cardioprotection against H2O2-induced cell death, primary screen, uHTS, H9c2 cells, ATPLite luminescence; H9c2 cardiomyocytes, H2O2 injury protection, 2 h; protection from H2O2 cell death, % at 20 µM; 0.63% of 360,000 active; AID 588492, 2011;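 active = compounds giving at least 50% protection of heart cells from peroxide-induced death in the single-dose screen, raw or plate-pattern-corrected value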;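 note: 0% = DMSO wells with peroxide and 100% = DMSO wells without peroxide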
aDG glyco up: activators of alpha-DG glycosylation, primary screen, uHTS, Pro5-aDG cells, AlphaScreen; alpha-DG glycosylation AlphaScreen (IIH6); 0% Pro5, 100% B10-LARGE cell signal; activation, % at 10 µM; 0.22% of 360,000 active; AID 624168, 2012;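 active = activation of at least 8% versus controls, or a plate z-score of at least 8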;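 note: Pro5 are CHO cells carrying HIG-tagged alpha-DG that lacks glycosylation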
FAS TE block: FAS thioesterase domain inhibitors, primary screen, biochemical, fluorescence intensity, uHTS; Fatty acid synthase (Homo sapiens), P49327; recombinant FAS-TE, OMFH fluorogenic substrate, fluorescence endpoint; inhibition, % at 15 µM; 0.67% of 360,000 active; AID 602261, 2012;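 active = compounds whose normalised, plate-corrected inhibition of enzyme fluorescence in the single-dose primary screen is 50% or more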;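 note: 0% = DMSO with enzyme and 100% = substrate without enzyme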
TAG inh: inhibitors of triacylglycerol accumulation, primary screen, cell-based, uHTS, fluorescence, H9c2 | 0.66% of 230,000 active | H9c2 cells, Nile Red lipid (TAG) fluorescence; cells loaded with 200 µM oleic acid | inhibition, % at 12.5 µM | AID 651582, 2012;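 active = pattern-corrected inhibition of lipid staining of at least 50% with the nuclear-stain viability signal not falling by more than 50%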;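 note: 0% = DMSO wells and 100% = triacsin C control wells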
MIN6 prolif: inducers of MIN6 beta-cell proliferation, primary screen, ATP luminescence, uHTS | MIN6 cells proliferation, ATPlite luminescence, 48 h; cells starved in 0.2% serum; 100% = growth in 10% serum | proliferation, % at 10 µM | 0.29% of 330,000 active;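 active = compounds whose signal lies at least 3.5 SD above the mean of all wells on their plate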;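 note: 0% = DMSO-treated cells in low-serum medium and 100% = 10% serum control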
TAG conf: triacylglycerol accumulation inhibitors, retest, confirmation, cell-based, single concentration, Nile Red fluorescence, H9c2; shares compounds with TAG inh; H9c2 lipid accumulation; cells loaded with 200 µM oleic acid; inhibition, % at 12.5 µM; 71% of 990 active;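 active = mean inhibition across replicates of 40% or more; inactive = mean inhibition below 40%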;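 note: plate controls were DMSO only wells for no effect and Triacsin C treated wells for full effect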
Starred values were filed as active, the others as inactive; . = no result shown.

SMILES | m-calpain inh | Cardio protect | aDG glyco up | FAS TE block | TAG inh | MIN6 prolif | TAG conf
Cc1cc(NC(=O)c2ccc3c(c2)C(=O)N(C)C3=O)no1 | -42 | 6 | 0 | -6 | 2 | 0 | .
CC(=O)c1cccc(NC(=O)CSc2ccc(-c3ccccn3)nn2)c1 | . | 36 | 0 | -2 | 14 | -5 | .
C=CC[C@@H](CC(=O)N(CCO)Cc1ccccc1)C(=O)N[C@H](COC(=O)[C@@H](CC=C)Cc1ccc(F)cc1)Cc1c[nH]c2ccccc12 | . | -3 | 0 | 19 | 62* | -6 | 63*
O=C(CN1C(=O)c2cccc([N+](=O)[O-])c2C1=O)N1CCN(S(=O)(=O)c2ccccc2)CC1 | . | 0 | 0 | 27 | -1 | -2 | .
O=C(Nc1ccc(-c2csc(Nc3cccc(C(F)(F)F)c3)n2)cc1)c1ccccc1 | -6 | -7 | 0 | 34 | 51* | -7 | 63*
COc1ccc(CNC(=O)C2Cc3cc(S(=O)(=O)N4CCCC4)ccc3N2C(C)=O)c(OC)c1 (centres undefined) | . | 2 | 0 | -2 | . | 5 | .
CCC(CC)NCc1ccc2c(c1)c1ccccc1n2CC | 18 | 11 | 4 | -4 | 52* | -4 | 37
Cc1ccc(OCC(=O)Nc2ccc3c(c2)C(=O)NC3=O)cc1 | . | -9 | 1 | -4 | -5 | -4 | .
COc1ccc(CNC(=O)C2CCN(c3nc(-c4ccccc4)nc4c3CCC4)CC2)cc1 | . | 4 | 0 | 13 | 52* | -6 | 41*
CCC1NC(=O)c2cc3ccccc3cc2-n2c1nc1cc(C)cc(C)c1c2=O (centres undefined) | . | 2 | 0 | -2 | 24 | . | .
CCN(CC)CCn1c2c(c(SCC(=O)Nc3ccc(C)c(F)c3)nc1=O)CCCC2 | . | 4 | 0 | -2 | 53* | 0 | 19
Cc1cccc(C)c1NC(=O)C(c1ccc(C#N)cc1)n1c(=O)c(-c2cc3ccccc3[nH]2)nc2ccccc21 (centres undefined) | . | . | 2 | . | . | . | .
COc1cc(/C=C/CN2CCC(C(=O)NC(c3ccc(F)cc3)c3ccc4ccccc4n3)CC2)ccc1OC(C)=O (centres undefined) | . | -7 | 5 | 3 | 54* | . | 54*
C[C@@H]1CN([C@H](C)CO)C(=O)c2c(c3ccccc3n2C)-c2ccccc2CO[C@H]1CN(C)Cc1ccc(-c2ccccc2)cc1 | . | -12 | 0 | 15 | 84* | . | 53*
COCCCn1c(C(=O)Nc2ccc3c(c2)OCO3)cc2c(=O)n3cccc(C)c3nc21 | . | -24 | 0 | -9 | 69* | . | 28
O=C(COC(=O)c1ccc(O)cc1O)Nc1ccc2c(c1)OCCO2 | . | -8 | 0 | 0 | 21 | -5 | .
COc1cc(NC(=O)Nc2nc(C(N)Cc3ccc(C(F)(F)F)cc3)cs2)cc(OC)c1OC (centres undefined) | . | -8 | -1 | -2 | 87* | . | 99*
COc1cccc(OC)c1C(=O)NC(=O)Nc1c(C)cccc1C | . | 1 | 0 | -5 | . | -3 | .
C[C@@H]1CN([C@H](C)CO)C(=O)CCCn2nncc2CO[C@H]1CN(C)S(=O)(=O)c1cccc(F)c1 | . | 3 | 0 | -7 | -17 | . | .
CC(NC(=O)c1ccccc1Cl)C1CC2CCC1C2 (centres undefined) | . | -4 | 0 | -2 | . | -3 | .
OC1CC2CCC(C1)N2CCCN1c2ccccc2Sc2ccc(Cl)cc21 (centres undefined) | . | -17 | 0 | 0 | 104* | . | 79*
CCCCCc1cc(=O)oc2c(C(CCN3CCN(c4ccccc4)CC3)c3ccc(N(C)C)cc3)c(OC)cc(OC)c12 (centres undefined) | -19 | -14 | 0 | 14 | 73* | -8 | 63*
O=C(Nc1ccc2c(c1)OCCO2)C1CC(O)CN1C(=O)Nc1ccccc1 (centres undefined) | . | -3 | 0 | -4 | . | 0 | .
Cc1nn2c(N3CCCC3)cc(C(C)C)nc2c1-c1ccccc1 | -187 | 1 | 2 | 31 | 72* | -6 | 59*
COc1cc2c(cc1OC)CN(C(=S)Nc1ccccc1Cl)CC2 | 23 | -2 | 0 | 7 | 62* | 0 | 6
SMILES | m-calpain inh | Cardio protect | aDG glyco up | FAS TE block | TAG inh | MIN6 prolif | TAG conf
COCCNc1nc(-c2ccc(OC)cc2C)c2sc(-c3ccccc3)cc2n1 | . | -5 | 0 | 19 | 60* | . | 19
CC(C)(Oc1ccc(Cl)cc1)C(=O)Nc1ccc2oc(-c3ccncc3)nc2c1 | -49 | -11 | 0 | 2 | 57* | 0 | 46*
CC(=O)Nc1ccc(-c2ccnc3c2CC(C)(C(=O)Nc2cccc(C(C)=O)c2)O3)cc1 (centres undefined) | . | 9 | 0 | 6 | 22 | . | .
O=C(Nc1ccc(-c2csc(Nc3cccc(C(F)(F)F)c3)n2)cc1)c1cc([N+](=O)[O-])cc(C(F)(F)F)c1 | -67 | -6 | 0 | 27 | 71* | -9 | 68*
CC(C)(C)OC(=O)N1CCN(c2ccc(NC(=O)Cn3nnc(-c4ccccc4)n3)cc2)CC1 | 11 | -2 | 1 | 3 | 62* | -2 | 18
CCOC(=O)C(C)CC(C)C(=O)N1CCOCCOCCN(C(=O)C(C)CC(C)C(=O)OCC)CCOCC1 (centres undefined) | -12 | -3 | 0 | -8 | 16 | 0 | .
CCOc1ccc(Cl)cc1-c1cc(C(=O)NCCc2ccncc2)[nH]n1 | . | 4 | 0 | 8 | 13 | . | .
CCOC(=O)c1[nH]c2ccc(OCC)cc2c1NC(=O)CN1CCN(c2ccccc2)CC1 | -34 | 6 | 0 | 21 | 58* | -1 | 41*
COc1cccc(/C=N/NC(=O)c2cc3c(OC)ccc(OC)c3[nH]2)c1O | . | 45 | 0 | 6 | . | -4 | .
CCOc1ccccc1NC(=O)C1CCN(C(=O)NCc2ccccc2)CC1 | 33 | 2 | 0 | -10 | 63* | -1 | 47*
COc1ccc(CC(N)c2csc(NC(=O)Nc3ccccc3C(C)C)n2)cc1 (centres undefined) | . | -8 | 2 | -11 | 58* | . | 42*
O=C(OCC(=O)c1ccc(Cl)s1)c1cnccn1 | . | 4 | 0 | 2 | 4 | 3 | .
CC(C)Nc1ncnc2c1ncn2[C@H]1CN(Cc2cccs2)C[C@@H](CO)O1 | . | 4 | 0 | -5 | 4 | . | .
Cc1cccc(NC(=O)Nc2nnc([C@@H]3C[C@H](O)[C@@H](CO)O3)s2)c1 | . | 14 | 0 | -7 | 4 | . | .
COc1ccc2nc(NC(=O)c3cccc(OCc4c(C)noc4C)c3)sc2c1 | -6 | 3 | 0 | 22 | 58* | -5 | 48*
COc1ccccc1NC(=O)Nc1nc(C(N)C2CCCCC2)cs1 (centres undefined) | . | 0 | 1 | -8 | 52* | . | 33
c1ccc(C2Nc3ccccc3-c3nc4ccccc4n32)nc1 (centres undefined) | -362 | -2 | 1 | -6 | 55* | -1 | 16
